Experimental data: the supplement of paper PMC6522484
± gives the standard deviation of the averaged measurements.

What was measured:
DLD1 [1] = test: cell viability (CellTiter-Glo) relative to plate median (fraction of plate median); higher = more viable cells; conditions: 5 µM; treatment time 24 h; reporter: 7TFP
Procedure, shortened: (§1)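 Signals from firefly luciferase or CellTiterGlo readouts were normalised well by well to the plate median using webcellHTS2, additively and with no log transformation. They came from colorectal cancer cell lines stably holding lentiviral TCF/Wnt firefly luciferase reporters (7TFP or TCF4/Wnt), treated with library compounds at a final 5 µM for 24 h. The mean of two independent replicates is given.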

HCT116 = test: as above; conditions: 5 µM; treatment time 24 h; reporter: TCF4/Wnt
Procedure, shortened: as §1

SW480 [2] = test: as above; conditions: 5 µM; treatment time 24 h; reporter: 7TFP
Procedure, shortened: as §1

DLD1 [3] = test: TCF/Wnt firefly luciferase reporter signal relative to plate median (fraction of plate median); higher = higher Wnt reporter signal; conditions: 5 µM; treatment time 24 h; reporter: 7TFP
Procedure, shortened: as §1

SW480 [4] = test: as above; conditions: 5 µM; treatment time 24 h; reporter: 7TFP
Procedure, shortened: as §1

SMILES | cell viability (DLD1 [1]) | cell viability (HCT116) | cell viability (SW480 [2]) | TCF/Wnt firefly luciferase reporter signal (DLD1 [3]) | TCF/Wnt firefly luciferase reporter signal (SW480 [4])
C#CCCCCCCCCCCCC(O)CC(O)COC(C)=O (stereo not given) | 1.02 ± 0.021 | 1.05 ± 0.089 | 1.06 ± 0.014 | 1.08 ± 0.12 | 0.941 ± 0.098
CC(C)[C@@H](C)/C=C/[C@@H](C)[C@H]1CC[C@H]2C3=CC=C4C[C@@H](O)CC[C@]4(C)[C@H]3CC[C@]12C | 1.05 ± 0.05 | 1.03 ± 0.14 | 1.14 ± 0.099 | 0.912 ± 0.079 | 1 ± 0.083
CCOC(=O)[C@@](C)(N)Cc1ccc(O)c(O)c1 | 1 ± 0.025 | 0.93 ± 0.098 | 0.979 ± 0.044 | 1.1 ± 0.12 | 1.07 ± 0.064
COC(=O)C1=C(C)NC(C)=C(C(=O)OCC(C)C)C1c1ccccc1[N+](=O)[O-] (stereo not given) | 0.869 ± 0.11 | 1 ± 0.041 | 0.905 ± 0.071 | 0.961 ± 0.24 | 0.923 ± 0.037
CC1(C)CC2C1CC[C@]1(CBr)CCC3C(CC(=O)O)C(=O)O[C@@]32C1 (stereo not given in full) [BROMO-3-HYDROXY-4-(SUCCIN-2-YL)-CARYOLANE gamma-LACTONE] | 0.95 ± 0.085 | 1.03 ± 0.079 | 0.987 ± 0.033 | 1.08 ± 0.035 | 1.095 ± 0.0071
Cc1onc(-c2ccccc2Cl)c1C(=O)N[C@@H]1C(=O)N2[C@@H]1SC(C)(C)[C@@H]2C(=O)O | 1.02 ± 0.17 | 1.02 ± 0.06 | 0.994 ± 0.037 | 1.02 ± 0.035 | 0.952 ± 0.058
CC1(C)O[C@@H]2C[C@H]3[C@@H]4CCC5=CC(=O)CC[C@]5(C)[C@@]4(F)[C@@H](O)C[C@]3(C)[C@]2(C(=O)CCl)O1 | 0.921 ± 0.12 | 0.925 ± 0.074 | 0.977 ± 0.061 | 0.927 ± 0.042 | 1.01 ± 0.066
COc1cc2c(cc1OC)C(=O)OC2 | 0.982 ± 0.054 | 1.12 | 1.025 ± 0.0071 | 1.22 ± 0.014 | 1.06 ± 0.014
C[C@]12CCC(=O)C=C1CC[C@@H]1[C@@H]2[C@@H](O)C[C@@]2(C)[C@H]1CC[C@]2(O)C(=O)COC(=O)CCC(=O)O | 1.07 ± 0.042 | 1.11 | 1.03 ± 0.035 | 1.01 ± 0.02 | 1 ± 0.099
CC/C(=C(/CC)c1ccc(O)cc1)c1ccc(O)cc1 | 0.959 ± 0.072 | 0.845 ± 0.021 | 0.982 ± 0.11 | 1.06 ± 0.18 | 1.13 ± 0.028
O=c1c(O)c(-c2ccccc2)oc2ccccc12 | 0.992 ± 0.026 | 0.961 ± 0.069 | 1 ± 0.027 | 1.1 ± 0.16 | 0.977 ± 0.1
C=C[C@H]1CN2CC[C@H]1C[C@@H]2[C@@H](O)c1ccnc2ccc(OC)cc12 | 0.963 ± 0.052 | 0.966 ± 0.042 | 0.977 ± 0.047 | 1.21 ± 0.14 | 0.933 ± 0.021
Cc1ccc(-c2cc(C(F)(F)F)nn2-c2ccc(S(N)(=O)=O)cc2)cc1 | 0.972 ± 0.097 | 1.02 ± 0.087 | 0.987 ± 0.047 | 0.919 ± 0.013 | 0.947 ± 0.04
CC(=O)Nc1nnc(S(N)(=O)=O)s1 | 0.981 ± 0.055 | 0.907 ± 0.11 | 0.989 ± 0.016 | 0.865 ± 0.044 | 1.09 ± 0.092
C[C@]12CCC(=O)C=C1CC[C@@H]1[C@@H]2[C@@H](O)C[C@@]2(C)[C@H]1CC[C@]2(O)C(=O)COP(=O)(O)O | 0.949 ± 0.0099 | 0.974 ± 0.065 | 0.969 ± 0.03 | 1.01 ± 0.025 | 1.07 ± 0.014
C[N+](C)(C)CC(O)CC(=O)[O-] (stereo not given) | 0.976 ± 0.03 | 1.07 ± 0.14 | 0.9395 ± 0.00071 | 1.14 ± 0.014 | 0.902 ± 0.1
NNc1nncc2ccccc12 | 1.055 ± 0.0071 | 1.06 ± 0.057 | 1.055 ± 0.0071 | 1.23 ± 0.25 | 1.28 ± 0.17
Nc1ncnc2c1ncn2[C@H]1C[C@H](O)[C@@H](CO)O1 | 1.07 ± 0.064 | 1.06 ± 0.021 | 1.01 ± 0.044 | 1.05 ± 0.014 | 1.09 ± 0.064
C[C@@H]1CC[C@H]2[C@](C)(CO)[C@@H](O)CC[C@]2(C)[C@@]12CC[C@@](CO)(CCO)O2 | 0.994 ± 0.052 | 1.02 ± 0.049 | 0.9945 ± 0.0078 | 1.01 ± 0.043 | 1.02 ± 0.014
C[C@]12CC[C@@H]3c4ccc(O)cc4CC[C@H]3[C@@H]1CC[C@@H]2O | 0.914 ± 0.11 | 1.01 ± 0.098 | 0.949 ± 0.024 | 1.07 ± 0.092 | 1.02 ± 0.021
CC(=O)OCC(=O)[C@@]1(O)[C@@H](C)C[C@H]2[C@@H]3CCC4=CC(=O)C=C[C@]4(C)[C@@]3(F)[C@@H](O)C[C@@]21C | 1.04 ± 0.014 | 1.17 ± 0.11 | 1 ± 0.026 | 0.989 ± 0.011 | 0.876 ± 0.14
CC[C@@H]1C(=O)OC[C@@H]1Cc1cncn1C | 1.015 ± 0.0071 | 0.953 ± 0.067 | 0.992 ± 0.012 | 1.18 ± 0.05 | 1.16 ± 0.16
CCCCc1nc(Cl)c(CO)n1Cc1ccc(-c2ccccc2-c2nnn[nH]2)cc1 | 0.909 ± 0.09 | 0.921 ± 0.052 | 1.02 ± 0.045 | 1.08 ± 0.25 | 0.715 ± 0.37
CC(=O)Oc1ccc(C(c2ccc(OC(C)=O)cc2)c2ccccn2)cc1 | 0.806 ± 0.057 | 0.931 ± 0.15 | 1.1 ± 0.092 | 0.65 ± 0.098 | 1.03 ± 0.085
CCCCCC(C)N (stereo not given) | 1.02 ± 0.066 | 1.09 ± 0.021 | 0.954 ± 0.0099 | 1.14 ± 0.078 | 1.08 ± 0.057
COc1ccc2c3c1O[C@H]1C[C@@H](O)C=C[C@@]31CCN(C)C2 | 1.04 ± 0.05 | 1 ± 0.081 | 1.03 ± 0.045 | 0.9965 ± 0.0021 | 1.05
CC(=O)O[C@@H]1CC2C(C)(C)[C@H](O)C[C@H](O)[C@@]2(C)C2CC[C@]3(C)C(=CC(=O)O[C@@H]3c3ccoc3)[C@]21C (stereo not given in full) | 0.961 ± 0.098 | 0.982 ± 0.097 | 0.982 ± 0.011 | 1.07 ± 0.099 | 0.948 ± 0.088
COc1c2c(cc3occ(-c4ccc5c(c4)OCO5)c(=O)c13)OC(C)(C)C=C2 | 0.973 ± 0.067 | 0.951 ± 0.11 | 0.9305 ± 0.005 | 0.799 ± 0.37 | 0.607 ± 0.49
